Sa growth 42C – S. aureus growth inhibition; S. aureus RN4220 growth, OD600, 20 h, 42 °C; stronger effect = lower value; relative growth, % (test concentration not listed); 170,000 tested, 0.53% active; AID 720641;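 active = relative growth at most 50% at the other temperature and 20+ points below 30 °C, or under 10% at both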
S aureus helic – S. aureus DNA helicase inhibition. inhibition, % (no concentration beside the values). purified S. aureus helicase, fluorescence unwinding assay. 120,000 tested, 0.05% active; in the data active = inhibition above about 25%, passing the limit was not always enough
Of the large screens only hits and unclear results are named; the others gave an inactive call. The sample as a whole holds a higher share of hits than the screen did.

CN(C)[C@@H]1C(=O)C(C(N)=O)=C(O)[C@@]2(O)C(=O)C3=C(O)c4c(O)cccc4[C@@](C)(O)[C@H]3C[C@@H]12	Sa growth 42C -0.1 (no result: S aureus helic)
C=CCCN1CC2C[C@@H](C1)Cn1c2cccc1=O	none
N#CC(C#N)=Cc1cccn1-c1ccc(Cl)cc1	none
CN(C)CC#Cc1ccc(C=C(C#N)C#N)cc1	none
CN1CCc2cc3c(c4c2C1Cc1ccccc1-4)OCO3 (centres undefined)	Sa growth 42C 0.1
CCCCCCCCCCCCCCCC[N+](C)(C)C	Sa growth 42C -0.5 (no result: S aureus helic)
CC(C)Nc1ccc(Nc2ccccc2)cc1	Sa growth 42C 4.5
COc1ccc(C)cc1CCN	none
Cc1ccc2c(c1)C1CN(C)CCC1N2Sc1ccc(Cl)cc1 (centres undefined)	Sa growth 42C -1.3
COc1ccc(C(O)CN2CC=C(c3ccc(N(C)C)cc3)CC2)cc1 (centres undefined)	none
CN1CCC(NC2C3CC4CC(C3)CC2C4)CC1 (centres undefined)	none
O=C(/C=C/c1ccccc1)N1CCN(Cc2cccc(F)c2)CC1	none
CC12CC[C@H]3[C@@H](CCC4(O)C[C@H](O)CCC34/C=N/Nc3ccccc3)C1(O)CCC2C1=CC(=O)OC1 (some centres undefined)	none
Cn1c(=O)c2ncnnc2n(C)c1=O	Sa growth 42C 5.9
Cc1ccc(C(O)(c2ccc(C)c(C)c2)C2CN3CCC2CC3)cc1C (centres undefined)	Sa growth 42C 23
OC(c1cccs1)(c1cccs1)C1CN2CCC1CC2 (centres undefined)	none
CC(=O)Nc1ccc(-c2ccccc2)cc1	none (no result: S aureus helic)
COc1ccc2c(c1OC)C(=O)OC2C1c2cc3c(cc2CCN1C)OCO3 (centres undefined)	none
Cc1ccc2c(c1)C1CN(C)CCC1N2C(=O)Cc1cccs1 (centres undefined)	none
O=C(Cc1ccc(-c2ccccc2)cc1)N1CCN(CC(=O)N2CCCC2)CC1	none
COc1ccccc1C1C(C#N)=C(N)Oc2c1c(=O)sc1ccccc21 (centres undefined)	none
COC(=O)c1sc2c(C)cc(Cl)c(C)c2c1C(=O)O	none (no result: S aureus helic)
CN(C)C(=S)SSC(=S)N(C)C	Sa growth 42C -0.7 (no result: S aureus helic)
CC12CCC3C(CCC4CC(N)CCC43C)C1CCC2O (centres undefined)	none
